Experimental findings from PubChem BioAssay (Tox21) are described below.

Results filed as inconclusive are left out. The source made the active and inactive calls. Unless noted, calls follow the shape of the dose curve; as a rule, active = well fitted curve in the direction sought with a large enough effect in the repeat runs; inconclusive = weak or mixed curves; inactive = no such curve, though single readings can be large; an effect the other way counts as inactive or inconclusive.

The nature of experiment [1]: qHTS assay to identify aromatase inhibitors - cell viability counter screen (AID 743084).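 Also: cells stimulated with testosterone during compound exposure; nearly all actives have a fitted effect of over 55% in size.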 Also: potency is read from the fitted curve at half-maximal effect. On the technique in general: Quantitative high-throughput screening tests each substance at several concentrations.
In experiment [2] the target is Aryl hydrocarbon receptor (Homo sapiens) (UniProt P35869). The experiment is described as follows: qHTS assay to identify small molecule that activate the aryl hydrocarbon receptor (AhR) signaling pathway (AID 743085). Also: nearly all actives have a fitted effect of over 15% in size. Also: potency is read from the fitted curve at half-maximal effect.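 As to activation: HG2L7.5c1 human HepG2 liver cells with stably integrated DRE-driven firefly reporter; series mostly up to about 70 µM.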 An outline of the steps: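 Luminescence read-out: ONE-Glo reagent, 30 min at room temperature, in HG2L7.5c1 HepG2 reporter cells treated 24 h at 37C. Viability was measured beforehand by CellTiter-Fluor fluorescence after 30 min at 37C.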
Chain of Aryl hydrocarbon receptor (Homo sapiens) (P35869 whole entry, looked up): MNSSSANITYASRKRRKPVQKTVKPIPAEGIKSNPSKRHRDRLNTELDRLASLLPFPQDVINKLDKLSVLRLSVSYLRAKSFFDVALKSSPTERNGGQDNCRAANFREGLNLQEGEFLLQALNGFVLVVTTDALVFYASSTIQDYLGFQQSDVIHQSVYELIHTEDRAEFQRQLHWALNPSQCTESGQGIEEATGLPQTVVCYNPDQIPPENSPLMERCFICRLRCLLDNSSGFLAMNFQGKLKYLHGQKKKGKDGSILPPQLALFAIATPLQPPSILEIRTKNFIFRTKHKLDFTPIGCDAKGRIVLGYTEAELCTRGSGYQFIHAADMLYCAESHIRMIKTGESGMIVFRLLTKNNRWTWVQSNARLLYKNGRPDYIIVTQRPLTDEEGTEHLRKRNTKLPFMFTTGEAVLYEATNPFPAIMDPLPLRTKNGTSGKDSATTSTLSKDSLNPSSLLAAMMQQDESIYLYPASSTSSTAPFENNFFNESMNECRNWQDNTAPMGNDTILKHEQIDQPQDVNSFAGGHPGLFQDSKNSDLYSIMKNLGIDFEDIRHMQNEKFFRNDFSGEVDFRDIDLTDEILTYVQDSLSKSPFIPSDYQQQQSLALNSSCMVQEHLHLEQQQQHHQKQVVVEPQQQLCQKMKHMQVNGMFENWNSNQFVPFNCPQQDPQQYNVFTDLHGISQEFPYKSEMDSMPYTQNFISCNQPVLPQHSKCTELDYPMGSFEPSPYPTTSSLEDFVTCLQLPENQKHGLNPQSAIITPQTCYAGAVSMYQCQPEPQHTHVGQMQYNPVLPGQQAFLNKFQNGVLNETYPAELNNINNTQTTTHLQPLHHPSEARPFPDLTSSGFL

Experiment [3] in a line: qHTS assay to identify small molecule that activate the aryl hydrocarbon receptor (AhR) signaling pathway - cell viability counter screen (AID 743086). Also: nearly all actives have a fitted effect of over 45% in size. Also: potency is read from the fitted curve at half-maximal effect. In outline: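 HepG2-AhR-luc (HG2L7.5c1) cells, 4000/well, treated 24 h at 37 C with compound; viability measured as CellTiter-Fluor fluorescence after 30 min in the same wells as the luciferase read.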
Experiment [4] can be described thus: qHTS assay to identify small molecule antagonists of the peroxisome proliferator-activated receptor gamma (PPARg) signaling pathway - cell viability counter screen (AID 743194). Also: nearly all actives have a fitted effect of over 55% in size. Also: potency is read from the fitted curve at half-maximal effect. An outline of the steps: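 Cytotoxicity counter screen in PPARg-bla HEK293H cells, same wells as reporter assay. Compounds plus 50 nM rosiglitazone (final) for 17 h at 37 C, then viability read by CellTiter-Glo luminescence.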

A short description of experiment [5]: qHTS assay for small molecule agonists of the antioxidant response element (ARE) signaling pathway - cell viability counter screen (AID 743203; calls by dose curve; also: nearly all actives have a fitted effect of over 55% in size; also: potency is read from the fitted curve at half-maximal effect). In outline:
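Seeded at 2,000 cells/well, ARE-bla HepG2 cells were incubated 5 hrs before compound addition. After 16 hrs of treatment at 37C with 5% CO2, CellTiter-Glo reagent was added and luminescence read 30 min later.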

Experiment [6] is described as follows: qHTS assay for small molecule activators of the heat shock response signaling pathway - cell viability counter screen (AID 743209). Also: nearly all actives have a fitted effect of over 50% in size. Also: potency is read from the fitted curve at half-maximal effect. An outline of the steps:
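First, HSE-bla HeLa cells were seeded at 1500 cells/well and kept overnight at 37 C. Next, compounds were pinned in and incubated 5 h. After the FRET substrate step, CellTiter-Glo was added and luminescence read 30 min later.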

Experiment [7] can be described thus: qHTS assay for small molecule activators of the heat shock response signaling pathway (AID 743210; active = well fitted activation curve with a large enough effect in the signal ratio in the repeat runs, with a control signal flat, not every such curve was filed as active; the % refers to the signal ratio; also: series mostly up to about 63 µM). In outline: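 HSE-bla HeLa cells (beta-lactamase reporter under heat shock response elements), plated overnight, then exposed to compounds 5 h at 37 C; LiveBLAzer B/G FRET substrate added, 2.5 h at room temperature, fluorescence intensity read.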
The nature of experiment [8]: qHTS assay for small molecule agonists of the antioxidant response element (ARE) signaling pathway (AID 743202; active = well fitted activation curve with a large enough effect in the signal ratio in the repeat runs, not every such curve was filed as active; the % refers to the signal ratio; also: potency is read from the fitted curve at half-maximal effect). In outline: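 ARE-bla HepG2 cells (beta-lactamase reporter under the antioxidant response element), plated 5 hours, then exposed to compounds 16 hours at 37 C. LiveBLAzer B/G FRET substrate added for 2 hours at room temperature; fluorescence intensity read.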

Experiment [9] concerns the target Peroxisome proliferator-activated receptor gamma (Homo sapiens) (UniProt P37231). The experiment is described as follows: qHTS assay to identify small molecule agonists of the peroxisome proliferator-activated receptor gamma (PPARg) signaling pathway (AID 743094; active = well fitted activation curve with a large enough effect in the signal ratio in the repeat runs, not every such curve was filed as active; the % refers to the signal ratio). In outline: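 Quantitative HTS agonist mode: stable HEK293H line with UAS-beta-lactamase reporter under PPARg control, 17 h compound exposure at 37C, fluorescence after 1 h FRET substrate loading at room temperature.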

Experiment [10] has the same target. The experiment can be described thus: qHTS assay to identify small molecule antagonists of the peroxisome proliferator-activated receptor gamma (PPARg) signaling pathway (AID 743191; calls by dose curve; also: nearly all actives have a fitted effect of over 30% in size; also: potency is read from the fitted curve at half-maximal effect). An outline of the steps: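 GeneBLAzer PPARg UAS-bla HEK293H cells, 5 h post-plating, exposed to compounds 17 h at 37C. LiveBLAzer B/G FRET substrate added for 1 h at room temperature; beta-lactamase reporter read by fluorescence intensity.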

Chain of Peroxisome proliferator-activated receptor gamma (Homo sapiens) (P37231 whole entry, looked up): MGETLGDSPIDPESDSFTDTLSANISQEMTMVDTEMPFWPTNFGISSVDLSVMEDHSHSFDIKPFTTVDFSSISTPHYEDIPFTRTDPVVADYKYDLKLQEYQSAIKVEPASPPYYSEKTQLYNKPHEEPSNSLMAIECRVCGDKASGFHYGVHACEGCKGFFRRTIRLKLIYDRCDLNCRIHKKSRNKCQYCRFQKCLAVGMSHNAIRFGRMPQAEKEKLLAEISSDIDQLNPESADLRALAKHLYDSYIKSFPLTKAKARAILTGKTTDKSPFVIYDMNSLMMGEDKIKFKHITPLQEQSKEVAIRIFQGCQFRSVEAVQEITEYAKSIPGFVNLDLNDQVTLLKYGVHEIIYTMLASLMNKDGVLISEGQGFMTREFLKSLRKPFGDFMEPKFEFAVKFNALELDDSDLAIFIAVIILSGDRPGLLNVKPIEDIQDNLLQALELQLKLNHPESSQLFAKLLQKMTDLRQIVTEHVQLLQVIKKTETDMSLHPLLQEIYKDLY

On to `CS(=O)(=O)CCNCc1ccc(-c2ccc3ncnc(Nc4ccc(OCc5cccc(F)c5)c(Cl)c4)c3c2)o1`, for which the Potency result in [1], in experiment [2] and in [3] was “inactive” each time. Further, the values for the Potency in [4], in [5] and in experiment [6] were 15 µM (active), 26.6 µM (active) and 26.6 µM (active), respectively.

With `NC(=O)CC[C@@H]1NC(=O)[C@H](Cc2ccccc2)NC(=O)[C@H](Cc2ccc(O)cc2)NC(=O)CCSSC[C@@H](C(=O)N2CCC[C@H]2C(=O)N[C@@H](CCCN=C(N)N)C(=O)NCC(N)=O)NC(=O)[C@H](CC(N)=O)NC1=O`, the Potency result in experiment [1], in experiment [2], in experiment [3], in experiment [4], in experiment [5] and in experiment [6] was “inactive” each time.

`Clc1ccc2cc3ccccc3cc2c1`: the Potency entry in [1], in experiment [2], in [3], in experiment [4], in experiment [5] and in [6] was “inactive” each time.

For `Oc1cc2ccccc2c2ccccc12`, the Potency was 8.63 µM (active) in experiment [1]; 8.63 µM (active) in experiment [2]; 24.3 µM (active) in [3]; 3.89 µM (active) in experiment [4]; 9.69 µM (active) in experiment [5]; 9.77 µM (active) in [6].

Consider `Clc1ccc2n[nH]nc2c1`, for which the Potency entry in [1], in experiment [2], in experiment [3], in [4], in experiment [5] and in experiment [6] was “inactive” throughout.

`Cc1[nH]cnc1C[C@H]1CCc2c(C)c3ccccc3n2C1=O`: the Potency result in [1], in [2], in [3] and in [6] was “inactive” throughout. For the same compound, the figures for the Potency in experiment [4] and in experiment [5] were 19 µM (active) and 53.1 µM (active), respectively.

On to `Cc1c(C)c2c(c(C)c1OC(=O)CCC(=O)O)CC[C@@](C)(CCC[C@H](C)CCC[C@H](C)CCCC(C)C)O2`, for which the Potency result in [1], in experiment [2], in [3], in experiment [4], in experiment [5] and in [6] was “inactive” each time. Also, the Potency entry in experiment [7] was “inactive”.

Regarding `CCCCCCCCOc1ccccc1C(=O)Nc1ccc(C(=O)OCC[N+](C)(CC)CC)cc1`, the Potency result in experiment [1], in [2] and in [3] was “inactive” throughout. In addition, the Potency in [5] was 29.8 µM (active).

`Cc1cc(C2CCCCC2)n(O)c(=O)c1`: the Potency in experiment [1] is 12.7 µM (active). For the same compound, the Potency entry in [2], in [3] and in [6] was “inactive” in each case.

For the compound `CCCCN1C(=O)[C@@H]([C@H](O)C2CCCCC2)NC(=O)C12CCN(Cc1ccc(Oc3ccc(C(=O)O)cc3)cc1)CC2`, the Potency result in [1], in [2], in experiment [6] and in experiment [7] was “inactive” in each case. For the same compound, the Potency in experiment [3] is 8.63 µM (active).

`CCCCCCCC/C=C/CCCCCCCC1=NCCN1CCO`: the Potency in [1] is 48.6 µM (active); in experiment [4], 43.6 µM (active); in [5] it was 24.3 µM (active); in experiment [6] it was 19.5 µM (active). The Potency result in experiment [2] and in experiment [3] was “inactive” each time.

For `CCCCCCCCCCCCCC[P+](CCCC)(CCCC)CCCC` (tested in a mixture with another compound), the Potency in experiment [1] was 4.35 µM (active); in experiment [4], 0.277 µM (active); in [5], 19.4 µM (active); in experiment [6], 11 µM (active). Besides, the Potency result in [2] and in [3] was “inactive” throughout.

With `CC(C)CCCCCCCCCCCCCCC(=O)O`, the Potency result in [1], in experiment [2], in experiment [3], in experiment [8] and in experiment [5] was “inactive” each time. Moreover, the Potency in experiment [6] was 24.5 µM (active).

As to `ON=C1CCCC1`, the Potency entry in experiment [1], in [2], in experiment [9], in experiment [10], in [4] and in experiment [8] was “inactive” throughout. For the same compound, the Potency result in [5], in experiment [6] and in experiment [7] was “inactive” each time.

For `C=CC(=O)OCC(CO)(COCC(COC(=O)C=C)(COC(=O)C=C)COC(=O)C=C)COC(=O)C=C`, the Potency in [1] was 1.7 µM (active); in [4] it was 3.05 µM (active); in [5] it was 8.53 µM (active). For the same compound, the Potency entry in experiment [2] is “inactive”.

As for `CCCC(=O)OC[C@@H](OC(=O)CCC)[C@@H](OC(=O)CCC)[C@H](Cn1c2nc(=O)[nH]c(=O)c-2nc2cc(C)c(C)cc21)OC(=O)CCC`, the Potency result in experiment [1], in experiment [2] and in experiment [9] was “inactive” throughout. The Potency in experiment [5] is 26.6 µM (active).

As to `CCOC(=O)O[C@]1(C(=O)OCCl)CC[C@H]2[C@@H]3CCC4=CC(=O)C=C[C@]4(C)[C@H]3[C@@H](O)C[C@@]21C`, the Potency entry in experiment [1], in experiment [2], in [9], in [4], in experiment [5] and in experiment [6] was “inactive” each time. Moreover, the Potency entry in experiment [7] was “inactive”. Moreover, in experiment [8], the Potency is 10.6 µM (active).

With `C1CCCC1`, the Potency result in experiment [1], in [2], in experiment [9], in [10], in [4] and in experiment [5] was “inactive” in each case. Besides, the Potency entry in [6] and in experiment [7] was “inactive” throughout.

As for `CNC(=O)c1ccccc1`, the Potency result in experiment [1], in [2], in [9], in experiment [4], in experiment [5] and in experiment [7] was “inactive” in each case.

For `NNC(=O)c1cccc(C(=O)NN)c1`, the Potency result in experiment [1], in experiment [9], in experiment [10], in experiment [4], in [8] and in [5] was “inactive” in each case. Besides, the Potency result in experiment [6] and in experiment [7] was “inactive” in each case. In addition, the Potency in [2] is 27.3 µM (active).

`O=[N+]([O-])c1ccccc1Nc1ccccc1`: the Potency entry in experiment [1], in experiment [2], in experiment [9], in experiment [10], in [4] and in experiment [8] was “inactive” throughout. Also, the Potency entry in experiment [5] and in experiment [7] was “inactive” in each case.

On to `CCCCCCCCCCn1cc[n+](CCCCCCCCCC)c1C`, for which the Potency was 24.4 µM (active) in [1], 6.93 µM (active) in [4], 19.4 µM (active) in [5] and 21.9 µM (active) in experiment [6]. Further, the Potency result in experiment [2] was “inactive”.

For `CNc1ccc(O)cc1`, the Potency was 19.3 µM (active) in [1], 61 µM (active) in experiment [2] and 43.6 µM (active) in [4].

Take `O=C1c2c(O)ccc(Nc3ccc(CCO)cc3)c2C(=O)c2c([N+](=O)[O-])ccc(O)c21`: the Potency was 54.5 µM (active) in experiment [1], 6.86 µM (active) in experiment [2] and 54.9 µM (active) in experiment [10]. In addition, the Potency entry in [4], in experiment [6] and in experiment [7] was “inactive” throughout.

Consider `CCCCCCCCCCCCCCCCCC[N+](C)(C)Cc1ccccc1`, for which the Potency is 49 µM (active) in experiment [1], 44.1 µM (active) in [4], 19.5 µM (active) in experiment [5] and 27.8 µM (active) in [6]. The Potency result in experiment [2] is “inactive”.
